The values that follow come from the supplement of paper PMC10646978.

What all share (conditions): modulator concentration 10 µM
Experiment [1] concerns RAW-Dual (murine macrophage reporter line). Briefly: NF-kB reporter (SEAP) activity fold change vs agonist alone; higher = enhanced NF-kB activity. Put shortly: (§1)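 Overnight stimulation with a PRR agonist followed pre-incubation for 1 hour at 37 °C with compound at 10 μM final. This was done in RAW-Dual murine macrophage reporter cells seeded at 50 000 per well in 384-well plates. NF-κB (SEAP, QUANTI-Blue absorbance at 620 nm) and IRF (Lucia luciferase, QUANTI-Luc luminescence) were read from the supernatant. Each reporter's fold change relative to the mean agonist-only control on the same plate was averaged over replicate plates.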

Experiment [2] has the same test system. The experiment is described as follows: IRF reporter (Lucia luciferase) activity fold change vs agonist alone; higher = enhanced IRF activity. In outline:
as §1

The test system is the same in experiment [3]. Briefly: viability score (confluency relative to resting cells, overnight) (fraction); higher = more viable, active = viable (0.7 or more). In outline:
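Two confluency masks, generated with IncuCyte software over all imaged wells, were applied to IncuCyte images of RAW-Dual macrophages. The cells, in 384-well plates, had been exposed overnight to 10 μM final compound. The viability score is confluency as a fraction of resting cells, and a compound met the cutoff only with both masks above 70% of resting cells.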

[4] abbreviates: agonist: CpG ODN 1826 0.5 ug/mL.

± gives the standard deviation.

As to `CN1CCC2(CC1)NC(=O)N(CC(=O)N1CCc3ccccc31)C2=O`, the NF-kB reporter in experiment [1] (setting [4]) came out at 0.927 ± 0.094; in experiment [1] (agonist: LPS 0.1 ug/mL) it was 1.14 ± 0.096; in experiment [1] (agonist: MPLA […]), 0.942 ± 0.11. The figures for the IRF reporter in experiment [2] (agonist: 3'3'-cGAMP 10 ug/mL), in experiment [2] (agonist: LPS 0.1 ug/mL) and in experiment [2] (agonist: MPLA […]) were 1.01 ± 0.063, 1.18 ± 0.14 and 1.2 ± 0.1, respectively. Moreover, the viability score in experiment [3] is 1.02 (active).
Turning to `COc1ccc(C=NNc2nc(-c3ccccc3)cc(-c3ccc(Br)cc3)n2)c(OC)c1`, the NF-kB reporter in experiment [1] (setting [4]) came out at 0.918 ± 0.091; in experiment [1] (agonist: LPS 0.1 ug/mL), 0.94 ± 0.1; in experiment [1] (agonist: MPLA […]), 1.03 ± 0.12. Also, the results for the IRF reporter in experiment [2] (agonist: 3'3'-cGAMP 10 ug/mL), in experiment [2] (agonist: LPS 0.1 ug/mL) and in experiment [2] (agonist: MPLA […]) were 0.96 ± 0.03, 1.08 ± 0.12 and 1.08 ± 0.17, respectively. The viability score in experiment [3] is 1.03 (active).
In the case of `COCCOC(=O)C1=C(C)NC(C)=C(C(=O)OCC=Cc2ccccc2)C1c1cccc([N+](=O)[O-])c1` (stereo not drawn), the results for the NF-kB reporter in experiment [1] (setting [4]), in experiment [1] (agonist: LPS 0.1 ug/mL) and in experiment [1] (agonist: MPLA […]) were 0.586 ± 0.052, 0.539 ± 0.074 and 1.07 ± 0.068, respectively. Further, the IRF reporter in experiment [2] (agonist: 3'3'-cGAMP 10 ug/mL) came out at 0.548 ± 0.035; in experiment [2] (agonist: LPS 0.1 ug/mL) it was 1.06 ± 0.035; in experiment [2] (agonist: MPLA […]), 2.1 ± 0.43. Further, the viability score in experiment [3] was 0.989 (active).
For `COc1ccc(C=C(NC(=O)c2cc(OC)c(OC)c(OC)c2)C(=O)NC(C(=O)O)C(C)C)c(OC)c1` (stereo not drawn), the NF-kB reporter in experiment [1] (setting [4]) was 1.01 ± 0.091; in experiment [1] (agonist: LPS 0.1 ug/mL), 0.985 ± 0.055; in experiment [1] (agonist: MPLA […]), 0.934 ± 0.11. Further, the IRF reporter is 0.908 ± 0.031 in experiment [2] (agonist: 3'3'-cGAMP 10 ug/mL), 1.23 ± 0.18 in experiment [2] (agonist: LPS 0.1 ug/mL) and 1.04 ± 0.29 in experiment [2] (agonist: MPLA […]). In addition, the viability score in experiment [3] is 1.02 (active).
As to `CCOC(=O)CNS(=O)(=O)c1ccc([N+](=O)[O-])cc1`, the NF-kB reporter in experiment [1] (setting [4]) came to 1.09 ± 0.093; in experiment [1] (agonist: LPS 0.1 ug/mL), 1.05 ± 0.11; in experiment [1] (agonist: MPLA […]), 1.04 ± 0.061. For the same compound, the IRF reporter in experiment [2] (agonist: 3'3'-cGAMP 10 ug/mL) came to 0.997 ± 0.13; in experiment [2] (agonist: LPS 0.1 ug/mL) it was 1.05 ± 0.044; in experiment [2] (agonist: MPLA […]) it was 1.09 ± 0.087. Further, in experiment [3], the viability score is 0.998 (active).
As for `C=CCNC(=O)CN(Cc1ccccc1)S(=O)(=O)c1ccc(OC)c(OC)c1`, the figures for the NF-kB reporter in experiment [1] (setting [4]), in experiment [1] (agonist: LPS 0.1 ug/mL) and in experiment [1] (agonist: MPLA […]) were 0.684 ± 0.4, 0.886 ± 0.078 and 0.946 ± 0.089, respectively. Also, the IRF reporter in experiment [2] (agonist: 3'3'-cGAMP 10 ug/mL) was determined as 0.916 ± 0.029; in experiment [2] (agonist: LPS 0.1 ug/mL) it was 1.11 ± 0.14; in experiment [2] (agonist: MPLA […]), 1.13 ± 0.17. In addition, in experiment [3], the viability score is 1.04 (active).
As for `CCOC(=O)C(CCCOc1c(C)cc(Cl)cc1C)C(=O)OCC`, the NF-kB reporter in experiment [1] (setting [4]) came out at 0.961 ± 0.078; in experiment [1] (agonist: LPS 0.1 ug/mL), 0.909 ± 0.069; in experiment [1] (agonist: MPLA […]), 1.08 ± 0.086. The IRF reporter turned out to be 0.985 ± 0.04 in experiment [2] (agonist: 3'3'-cGAMP 10 ug/mL), 0.95 ± 0.045 in experiment [2] (agonist: LPS 0.1 ug/mL) and 1.22 ± 0.17 in experiment [2] (agonist: MPLA […]). Also, the viability score in experiment [3] is 0.997 (active).
As to `CCCOc1ccc(C(=O)OCCN(CC)CC)cc1N.Cl`, the NF-kB reporter was 0.857 ± 0.14 in experiment [1] (setting [4]), 1.03 ± 0.1 in experiment [1] (agonist: LPS 0.1 ug/mL) and 0.928 ± 0.077 in experiment [1] (agonist: MPLA […]). Besides, the values for the IRF reporter in experiment [2] (agonist: 3'3'-cGAMP 10 ug/mL), in experiment [2] (agonist: LPS 0.1 ug/mL) and in experiment [2] (agonist: MPLA […]) were 1.01 ± 0.044, 1.2 ± 0.19 and 1.44 ± 0.15, respectively. The viability score in experiment [3] is 1 (active).
On to `O=[N+]([O-])c1cc2c(cc1C=Nc1ccc(O)cc1)OCO2`, for which the values for the NF-kB reporter in experiment [1] (setting [4]), in experiment [1] (agonist: LPS 0.1 ug/mL) and in experiment [1] (agonist: MPLA […]) were 0.842 ± 0.14, 1.09 ± 0.17 and 1.27 ± 0.11, respectively. Moreover, the IRF reporter in experiment [2] (agonist: 3'3'-cGAMP 10 ug/mL) was 0.443 ± 0.011; in experiment [2] (agonist: LPS 0.1 ug/mL), 1.19 ± 0.15; in experiment [2] (agonist: MPLA […]) it was 1.12 ± 0.22. Moreover, the viability score in experiment [3] is 1 (active).
As to `Fc1ccc2ccccc2c1`, the NF-kB reporter came out at 0.958 ± 0.077 in experiment [1] (setting [4]), 0.979 ± 0.16 in experiment [1] (agonist: LPS 0.1 ug/mL) and 1.01 ± 0.13 in experiment [1] (agonist: MPLA […]). For the same compound, the figures for the IRF reporter in experiment [2] (agonist: 3'3'-cGAMP 10 ug/mL), in experiment [2] (agonist: LPS 0.1 ug/mL) and in experiment [2] (agonist: MPLA […]) were 1.03 ± 0.033, 1.12 ± 0.12 and 1.15 ± 0.18, respectively. Moreover, the viability score in experiment [3] was 1.01 (active).
Consider `COC(=O)C1=CN(CC2CCCO2)C=C(C(=O)OC)C1c1cccc(Br)c1` (stereo not drawn), for which the NF-kB reporter in experiment [1] (setting [4]) was found to be 0.886 ± 0.18; in experiment [1] (agonist: LPS 0.1 ug/mL), 0.871 ± 0.088; in experiment [1] (agonist: MPLA […]), 0.944 ± 0.073. The values for the IRF reporter in experiment [2] (agonist: 3'3'-cGAMP 10 ug/mL), in experiment [2] (agonist: LPS 0.1 ug/mL) and in experiment [2] (agonist: MPLA […]) were 0.975 ± 0.037, 1.21 ± 0.13 and 1.29 ± 0.13, respectively. Also, the viability score in experiment [3] is 1 (active).
In the case of `Cc1ccc2sc(NC(=O)c3cccc(N4C(=O)CCC4=O)c3)nc2c1C`, the NF-kB reporter in experiment [1] (setting [4]) came to 0.946 ± 0.097; in experiment [1] (agonist: LPS 0.1 ug/mL), 0.877 ± 0.074; in experiment [1] (agonist: MPLA […]), 1.11 ± 0.12. Also, the IRF reporter in experiment [2] (agonist: 3'3'-cGAMP 10 ug/mL) was 0.939 ± 0.03; in experiment [2] (agonist: LPS 0.1 ug/mL), 1.39 ± 0.19; in experiment [2] (agonist: MPLA […]) it was 1.57 ± 0.21. The viability score in experiment [3] was 1.02 (active).
Consider `CN1CCN(c2c(F)cc3c(=O)c(C(=O)O)cn4c3c2OCN4C)CC1`, for which the figures for the NF-kB reporter in experiment [1] (setting [4]), in experiment [1] (agonist: LPS 0.1 ug/mL) and in experiment [1] (agonist: MPLA […]) were 1.2 ± 0.34, 1.09 ± 0.093 and 0.971 ± 0.099, respectively. Also, the IRF reporter in experiment [2] (agonist: 3'3'-cGAMP 10 ug/mL) was determined as 0.958 ± 0.039; in experiment [2] (agonist: LPS 0.1 ug/mL) it was 1.26 ± 0.15; in experiment [2] (agonist: MPLA […]), 1.25 ± 0.12. For the same compound, the viability score in experiment [3] is 0.995 (active).
As to `Nc1nc(NC2CC2)c2ncn([C@H]3C=C[C@@H](CO)C3)c2n1.Nc1nc(NC2CC2)c2ncn([C@H]3C=C[C@@H](CO)C3)c2n1.O=S(=O)(O)O`, the NF-kB reporter in experiment [1] (setting [4]) worked out at 1.1 ± 0.26; in experiment [1] (agonist: LPS 0.1 ug/mL), 1.02 ± 0.057; in experiment [1] (agonist: MPLA […]), 1.04 ± 0.093. For the same compound, the IRF reporter amounted to 0.864 ± 0.065 in experiment [2] (agonist: 3'3'-cGAMP 10 ug/mL), 1.2 ± 0.15 in experiment [2] (agonist: LPS 0.1 ug/mL) and 1.07 ± 0.12 in experiment [2] (agonist: MPLA […]). The viability score in experiment [3] was 0.791 (active).
